Reference: PubChem BioAssay AID518 (Sanford-Burnham Center for Chemical Genomics, 2006)
Screen size: about 64,000 compounds; about 55 (0.09%) were called active. The rule behind the calls is not given here. Not all results are given here.

Biological target: Alkaline phosphatase, tissue-nonspecific isozyme (Homo sapiens) (UniProt P05186)
Test: human TNAP enzyme inhibitors, biochemical, luminescent (AID 518);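 note: plate controls were vehicle for no effect and reference inhibitor for full effect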
Conditions: purified TNAP enzyme, luminescent substrate readout; at 20 µM; active compounds read high

Chain of Alkaline phosphatase, tissue-nonspecific isozyme (Homo sapiens) (P05186 whole entry, looked up): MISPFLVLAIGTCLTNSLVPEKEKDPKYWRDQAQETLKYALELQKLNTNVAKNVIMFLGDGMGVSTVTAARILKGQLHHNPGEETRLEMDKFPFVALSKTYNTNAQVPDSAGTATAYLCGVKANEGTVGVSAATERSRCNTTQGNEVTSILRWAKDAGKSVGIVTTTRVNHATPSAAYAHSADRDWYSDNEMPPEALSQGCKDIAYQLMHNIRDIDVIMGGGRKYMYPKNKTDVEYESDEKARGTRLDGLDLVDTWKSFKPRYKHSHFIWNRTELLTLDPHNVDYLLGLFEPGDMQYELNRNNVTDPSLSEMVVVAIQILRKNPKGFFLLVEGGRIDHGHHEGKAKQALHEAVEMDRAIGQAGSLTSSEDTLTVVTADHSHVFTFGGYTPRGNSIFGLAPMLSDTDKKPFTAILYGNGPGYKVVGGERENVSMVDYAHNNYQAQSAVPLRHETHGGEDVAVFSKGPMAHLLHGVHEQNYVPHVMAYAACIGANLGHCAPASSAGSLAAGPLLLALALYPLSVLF

SMILES	inhibition
CN(c1cccc(NC(=O)c2ccccc2N(C)S(C)(=O)=O)c1)S(C)(=O)=O	14.3% (inactive)
O=C(NCCCN1CCCC1)C1CCC(=O)N1C1CCCCC1 (stereo unspecified)	7.6% (inactive)
N#Cc1ccc(Sc2nc3ccccc3[nH]2)cc1C#N	0.3% (inactive)
CC(C)Sc1nnc(NC(=O)C2CC2)s1	-0.5% (inactive)
O=C(Nc1cccnc1)c1c(O)c2cccc3c2n(c1=O)CC3	5.4% (inactive)
COc1ccc(CN2CCC(C(=O)N(C)CCc3ccc(OC)c(OC)c3)CC2)c(OC)c1	14% (inactive)
O=C(NC1CCCCC1)c1ccc(Br)o1	9% (inactive)
CC12CN3CC(C)(CN(C1)C3c1ccccc1Cl)C2O (stereo unspecified)	3.8% (inactive)
O=C(NCCc1csc(-c2ccccc2)n1)c1cccs1	9.4% (inactive)
Cc1cc(NC(=O)c2cccc(S(=O)(=O)N3CCCCCC3)c2)n(-c2ccccn2)n1	-5.7% (inactive)
CCOC(=O)C1CCN(C(=O)COC(=O)CCOc2ccc(C)cc2)CC1	7.4% (inactive)
CCOc1ccc(C(=O)CN2CCN(S(=O)(=O)c3ccc(Cl)cc3)CC2)cc1	4.9% (inactive)
COc1ccc(C(C)=O)cc1CSc1nnc(C)s1	7% (inactive)
CC(=O)c1cccc(NC(=O)c2cccc(S(=O)(=O)N(C)C)c2)c1	6.3% (inactive)
c1ccc2c(c1)CNc1ccccc1C2	5% (inactive)
COc1ccc(-n2nnc3c(SCC(=O)NCc4ccco4)ncnc32)cc1	11.9% (inactive)
COc1cccc(NC(=O)c2ccc3c(c2)N(CC(=O)N2CCCCC2)C(=O)C(C)(C)O3)c1	1.3% (inactive)
COc1ccc(Nc2nc(N)nc(SCc3nnc(C)s3)n2)cc1	-0.5% (inactive)
COc1ccccc1N1CCN(C(=O)CSc2nnc3n2C(C)(C)Cc2ccccc2-3)CC1	10.5% (inactive)
CC1=C(c2ccc(Cl)cc2)[N+](=O)C(C)(C)N1[O-]	20.3% (inactive)
Cc1ccc(C(C(=O)NC2CCCCC2)N(CC2CCCO2)C(=O)CNC(=O)c2ccco2)cc1 (stereo unspecified)	2.7% (inactive)

SMILES	inhibition
CC(OC(=O)CNC(=O)c1ccc2c(c1)OCO2)C(=O)NCCC1=CCCCC1 (stereo unspecified)	8.9% (inactive)
CN(C)c1ccc(C(C(=O)NC(C)(C)C)N(C(=O)c2csnn2)C2CC2)cc1 (stereo unspecified)	6.8% (inactive)
CC(c1nnc(SCC(=O)c2c(N)n(C)c(=O)n(C)c2=O)n1-c1ccc(Cl)cc1)N(C)C (stereo unspecified)	2.8% (inactive)
CC1CCCCN1CCNC(=O)C1CCN(S(=O)(=O)c2cccc3cccnc23)CC1 (stereo unspecified)	9.7% (inactive)
Cc1ccc(S(=O)c2ccc(C)cc2)cc1	4.1% (inactive)
O=C(CC1CCCCC1)c1c(O)c2ccccc2oc1=O	5% (inactive)
CCOC(=O)c1[nH]c(CSc2nnc(-c3ccncc3)n2CCOC)c(C(=O)OCC)c1C	10.1% (inactive)
CC1CC=C2C(C#N)=C(N)C(C#N)(C#N)C(c3cccs3)C2C1 (stereo unspecified)	8.9% (inactive)
CCc1ccc(Nc2cc(=O)n(C3CCCCC3)c(=O)[nH]2)cc1	11.3% (inactive)
COc1cccc(-c2cc(C(=O)NCc3ccc(Cl)cc3)no2)c1	8.1% (inactive)
COc1ccc(S(=O)(=O)N2C3CCC2CC(NC(=O)C2CC2)C3)cc1 (stereo unspecified)	2% (inactive)
Nc1nc(CN2CCN(Cc3ccc4c(c3)OCO4)CC2)nc(Nc2ccccc2)n1	12.3% (inactive)
CC1(C)NC(=O)N(CC(O)COc2ccc(N3C(=O)c4ccccc4C3=O)cc2)C1=O (stereo unspecified)	8.6% (inactive)
COc1ccc(N2C(=O)CSC2c2ccc3c(c2)OCO3)cc1 (stereo unspecified)	13.6% (inactive)
CC(C)NS(=O)(=O)c1ccc(OCC(N)=O)c(Cl)c1	9.1% (inactive)
Cc1cccc(NC(=O)CC(C)(C)C)c1	8.8% (inactive)
Cc1nc(CSc2nnc3scc(-c4ccccc4)n23)cs1	6.4% (inactive)
CCCCCN=C(C)c1c(O)c2ccccc2oc1=O	7.3% (inactive)
CNc1oc(Cc2ccccc2)nc1S(=O)(=O)c1ccccc1	9.1% (inactive)
COC(=O)Nc1sc2c(c1C(N)=O)CCCCCC2	15.8% (inactive)
